From PubChem BioAssay
Most compounds without a hit are left out; they make up all but 0.92% or so of the library.
AGP1 TOR yeast: alters AGP1-GFP fluorescence in TOR pathway yeast screen | S. cerevisiae AGP1-GFP multiplex flow cytometry, 3 h; GFP as percent of DMSO wells | GFP response vs DMSO, % at 10 µM | hit rate 0.02% among 320,000 | AID 2066;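 active = GFP response relative to DMSO above a set limit, near screen average plus 3 SD, cut at about 150% in these data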;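 also: median GFP channel fluorescence of the gated AGP1 strain per well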
CIT2-GFP yeast: modulators of TOR pathway CIT2-GFP in S. cerevisiae | GFP response vs DMSO, % at 10 µM | S. cerevisiae CIT2-GFP strain, flow cytometry, 3 h; 100 means same as DMSO wells | hit rate 0.065% among 320,000;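 active = GFP response relative to DMSO above a set limit, near the screen mean plus 3 SD, cut at about 150% in these data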;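 also: ratio of well median GFP fluorescence to mean of DMSO wells on the plate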
MEP2 TOR yeast: yeast TOR pathway MEP2-GFP modulation; hit rate 0.51% among 330,000; GFP response vs DMSO, % at 10 µM; S. cerevisiae MEP2-GFP strain, flow cytometry GFP, 3 h; 100% = DMSO control level;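 active = GFP response versus DMSO above a set limit, roughly screen mean plus 3 SD, cut at about 180% in these data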;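 also: median GFP fluorescence of the barcode-gated MEP2-GFP cells per well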
RPL19A-GFP yeast: yeast TOR pathway RPL19A-GFP modulation | S. cerevisiae RPL19A-GFP strain, flow cytometry, 3 h; stronger effect = lower value | percent response vs DMSO, % at 10 µM | hit rate 0.3% among 330,000 | AID 2025;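 active = percent response vs DMSO below 50%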;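 also: median channel GFP fluorescence of the barcoded RPL19A-GFP strain; ratio of sample median GFP to plate DMSO average so 100% = DMSO; lower means less RPL19A-GFP as with rapamycin TOR inhibition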
LAP4 TOR yeast: yeast TOR pathway LAP4-GFP modulation | hit rate 0.34% among 320,000 | GFP response vs DMSO, % at 10 µM | AID 2023 | S. cerevisiae LAP4-GFP multiplex, flow cytometry GFP, 3 h; median GFP as percent of DMSO wells;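 active = GFP response vs DMSO above a set limit, about the screen mean plus 3 SD, cut at about 150% in these data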
LAP4 cherry2: yeast LAP4-GFP modulation, second cherry pick; hit rate 20% among 590; shares compounds with LAP4 TOR yeast; AID 2621; S. cerevisiae LAP4-GFP strain, flow cytometry GFP, 3 h; GFP response vs DMSO, % at 10 µM;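 active = GFP signal as percent of the solvent control above about 150%, meaning raised reporter expression, limit read from the data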;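 also: ratio of well median GFP fluorescence to plate DMSO mean so 100% = DMSO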
MEP2 cherry2: reconfirmed MEP2-GFP TOR pathway modulator in yeast; shares compounds with LAP4 TOR yeast; S. cerevisiae MEP2-GFP strain, flow cytometry GFP, 3 h; GFP response vs DMSO, % at 10 µM; hit rate 10% among 590; AID 2622;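 active = GFP signal above 150% of the solvent control wells, that is a rise of more than half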;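 also: median channel GFP fluorescence of all gated yeast cells per well; ratio of median GFP to plate DMSO average so 100% = DMSO level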
RPL19A-GFP pick2: yeast RPL19A-GFP TOR reporter modulation, second cherry pick. GFP response vs DMSO, % at 10 µM. S. cerevisiae RPL19A-GFP strain, flow cytometry GFP, 3 h; stronger effect = lower value; 100% means same as DMSO wells. hit rate 3% among 590. shares compounds with LAP4 TOR yeast;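 active = under 65% GFP response relative to DMSO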;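 also: median GFP channel fluorescence per well over the all cells gate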
CIT2-GFP pick2: second confirmation of modulators of TOR reporter CIT2-GFP in yeast | GFP response vs DMSO, % at 10 µM | S. cerevisiae CIT2-GFP strain, flow cytometry GFP, 3 h; DMSO control wells read 100% | shares compounds with LAP4 TOR yeast | AID 2624 | hit rate 8% among 590;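 active = GFP response vs DMSO above about 150%, limit read from the data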;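 also: median green fluorescence per well over all gated yeast cells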
AGP1-GFP pick2: reconfirmed modulator of AGP1-GFP TOR reporter in yeast; 590 tested, under 10 active; S. cerevisiae AGP1-GFP strain, flow cytometry GFP, 3 h; shares compounds with LAP4 TOR yeast; percent response vs DMSO, % at 10 µM;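 active = over 150 percent of DMSO response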;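 also: median GFP channel fluorescence over all cells without mother daughter split; sample median GFP divided by mean DMSO control so 100% equals DMSO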
Yeast autofluor: yeast s288c autofluorescence artifact, counter-screen | fluorescence change (kMESF span) at 33 µM | shares compounds with LAP4 TOR yeast | S. cerevisiae s288c, 520 nm autofluorescence, flow cytometry, 3 h; stronger effect = higher value; zero means same as solvent-only cells | 610 tested, under 10 active;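 active = fluorescence span over the dose series, or activity score, above about 33, limit read from the data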
Yeast autofl DR: yeast s288c autofluorescence artifact in dose response; S. cerevisiae s288c parental, compound autofluorescence, flow cytometry, 3 h; 110 tested, under 10 active; AID 488829; fluorescence change (span) at 33 µM; shares compounds with LAP4 TOR yeast;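 active = fluorescence change span, or the activity score built from it, above 25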
TORC1 bypass gr: stops wildtype yeast growth while TORC1 bypass cells still grow; S. cerevisiae BY4741 spot growth rating, 48-72 h; stronger effect = lower value; 120 tested, under 10 active; growth rating (0-3) at 30 µM; shares compounds with LAP4 TOR yeast; AID 504456;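 active = growth rating at most 1 for wild type yeast while the TORC1 bypass strain still grows fully, rated 3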
Numbers without * were called inactive; [ ] = another dose, or the depositor's remark.

What do the screens show for `CCCN(CCC)CCCn1c(=O)[nH]c2ccccc21`?
AGP1 TOR yeast: 100; CIT2-GFP yeast: 97; MEP2 TOR yeast: 89; RPL19A-GFP yeast: 96; LAP4 TOR yeast: 93

How did COc1ccccc1N1C(=O)c2cccc3c(C(=O)O)ccc(c23)C1=O do in these assays?
AGP1 TOR yeast: 94; CIT2-GFP yeast: 90; MEP2 TOR yeast: 94; RPL19A-GFP yeast: 90; LAP4 TOR yeast: 92; Yeast autofluor: 0.2

How did O=C(Nc1nnc(-c2ccc(F)cc2)o1)c1cccc([N+](=O)[O-])c1 do in these assays?
AGP1 TOR yeast: 103; CIT2-GFP yeast: 99; MEP2 TOR yeast: 111; RPL19A-GFP yeast: 98; LAP4 TOR yeast: 164*; Yeast autofluor: 0.2

Results for Cc1cccc(C(=O)NC(=S)NNC(=O)Cc2ccccc2)c1 ?
AGP1 TOR yeast: 105; CIT2-GFP yeast: 88; MEP2 TOR yeast: 104; RPL19A-GFP yeast: 111; LAP4 TOR yeast: 209*[may fluoresce green]; LAP4 cherry2: 293*; MEP2 cherry2: 138; RPL19A-GFP pick2: 116; CIT2-GFP pick2: 156*; AGP1-GFP pick2: 107; Yeast autofluor: 1.5

Results for CCNC(=S)NNC(=O)Cn1c(=O)c2c(ncn2CCOC)n(Cc2ccccc2)c1=O ?
AGP1 TOR yeast: 97; CIT2-GFP yeast: 81; MEP2 TOR yeast: 221*; RPL19A-GFP yeast: 85; LAP4 TOR yeast: 179*; LAP4 cherry2: 99; MEP2 cherry2: 108; RPL19A-GFP pick2: 101; CIT2-GFP pick2: 102; AGP1-GFP pick2: 100

Results for CCn1c(C)cc(C(=O)CN2C(=O)c3ccccc3S2(=O)=O)c1C ?
AGP1 TOR yeast: 97; CIT2-GFP yeast: 88; MEP2 TOR yeast: 97; RPL19A-GFP yeast: 94; LAP4 TOR yeast: 92

What do the screens show for `Nc1nc(NCc2ccccc2)nc(NCc2ccccc2)c1[N+](=O)[O-]`?
AGP1 TOR yeast: 96; CIT2-GFP yeast: 96; MEP2 TOR yeast: 104; RPL19A-GFP yeast: 99; LAP4 TOR yeast: 101

What do the screens show for `COc1ccccc1OCC(=O)Sc1ccc(C)cc1`?
AGP1 TOR yeast: 98; CIT2-GFP yeast: 93; MEP2 TOR yeast: 97; RPL19A-GFP yeast: 93; LAP4 TOR yeast: 159*

What do the screens show for `CC(Oc1ccccc1)C(=O)Nc1nc(-c2ccncc2)cs1` (stereo unspecified)?
AGP1 TOR yeast: 101; CIT2-GFP yeast: 94; MEP2 TOR yeast: 100; RPL19A-GFP yeast: 100; LAP4 TOR yeast: 104

What do the screens show for `O=C(c1ccc(C(=O)N2CCCc3ccccc32)s1)N1CCCc2ccccc21`?
AGP1 TOR yeast: 103; CIT2-GFP yeast: 67; MEP2 TOR yeast: 115; RPL19A-GFP yeast: 84; LAP4 TOR yeast: 171*; LAP4 cherry2: 125; MEP2 cherry2: 164*; RPL19A-GFP pick2: 101; CIT2-GFP pick2: 118; AGP1-GFP pick2: 142; Yeast autofluor: 1.3; Yeast autofl DR: 0.66; TORC1 bypass gr: 2

What do the screens show for `O=C(NC(=S)NNC(=O)[C@H]1C[C@@H]1c1ccccc1)c1cccc(F)c1`?
AGP1 TOR yeast: 102; CIT2-GFP yeast: 96; MEP2 TOR yeast: 101; RPL19A-GFP yeast: 89; LAP4 TOR yeast: 153*; Yeast autofluor: 1.3

How did COc1ccc(N2CCN(Cc3nc(-c4ccccc4)no3)CC2)cc1 do in these assays?
AGP1 TOR yeast: 105; CIT2-GFP yeast: 102; MEP2 TOR yeast: 106; RPL19A-GFP yeast: 97; LAP4 TOR yeast: 112

What do the screens show for `Cc1ccc(NC(=O)ON=C2CCCC2)cc1`?
AGP1 TOR yeast: 55; CIT2-GFP yeast: 219*; MEP2 TOR yeast: 103; RPL19A-GFP yeast: 95; LAP4 TOR yeast: 120; Yeast autofluor: 1.6

How did CCOc1ccc(N2C(=O)C(Cl)=C(Nc3ccccc3O)C2=O)cc1 do in these assays?
AGP1 TOR yeast: 93; CIT2-GFP yeast: 89; MEP2 TOR yeast: 97; RPL19A-GFP yeast: 93; LAP4 TOR yeast: 103; Yeast autofluor: 0.2

How did COc1cccc(/C=N/NC(=O)Cn2cnc3c2c(=O)n(C)c(=O)n3C)c1 do in these assays?
AGP1 TOR yeast: 109; CIT2-GFP yeast: 99; MEP2 TOR yeast: 104; RPL19A-GFP yeast: 101; LAP4 TOR yeast: 111

How did CC(C)(C)NC(=O)[C@@H]1C[C@@H]2CCCC[C@@H]2CN1C[C@@H](O)[C@H](Cc1ccccc1)NC(=O)[C@H](CC(N)=O)NC(=O)c1ccc2ccccc2n1 do in these assays?
AGP1 TOR yeast: 82; CIT2-GFP yeast: 79; MEP2 TOR yeast: 96; RPL19A-GFP yeast: 100; LAP4 TOR yeast: 96; LAP4 cherry2: 107; MEP2 cherry2: 114; RPL19A-GFP pick2: 96; CIT2-GFP pick2: 113; AGP1-GFP pick2: 101

Results for CCN1/C(=C/C(C)=C/c2sc3ccccc3[n+]2CC)Sc2ccccc21 ?
AGP1 TOR yeast: 69; CIT2-GFP yeast: 61; MEP2 TOR yeast: 102; RPL19A-GFP yeast: 50; LAP4 TOR yeast: 188*; Yeast autofluor: 2.1

Results for CCOc1ncccc1C(=O)OCC(=O)c1ccccc1 ?
AGP1 TOR yeast: 107; CIT2-GFP yeast: 99; MEP2 TOR yeast: 102; RPL19A-GFP yeast: 101; LAP4 TOR yeast: 112
